# Experimental data published in the supplement of paper PMC6411743.
# ± gives the standard deviation of the averaged measurements. The full data set covers some 5,400 targets. This sample favours those with the largest changes.
# Compound: Nc1nc2c(ncn2[C@@H]2O[C@H](COP(=O)(O)OP(=O)(O)OP(=O)(O)O)[C@@H](O)[C@H]2O)c(=O)[nH]1 [guanosine triphosphate]
# Assay: NP40-soluble protein abundance relative to vehicle (solubility fold change) (ratio); higher = more soluble protein in presence of GTP
# Experimental: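 Solubility proteome profiling in Jurkat crude lysate. Lysate was treated with Mg-GTP (0.1-10 mM) for 10 min at room temperature and 3 min at 37 °C, then solubilised with 0.8% NP40 and benzonase, followed by ultracentrifugation. Proteins were quantified by TMT10 LC-MS/MS; the value is the NP40-soluble abundance relative to the NP40-processed vehicle, from 3 independent experiments.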
# Sequence of UniProt Q96SY0 (Q96SY0 whole entry, one chain of several): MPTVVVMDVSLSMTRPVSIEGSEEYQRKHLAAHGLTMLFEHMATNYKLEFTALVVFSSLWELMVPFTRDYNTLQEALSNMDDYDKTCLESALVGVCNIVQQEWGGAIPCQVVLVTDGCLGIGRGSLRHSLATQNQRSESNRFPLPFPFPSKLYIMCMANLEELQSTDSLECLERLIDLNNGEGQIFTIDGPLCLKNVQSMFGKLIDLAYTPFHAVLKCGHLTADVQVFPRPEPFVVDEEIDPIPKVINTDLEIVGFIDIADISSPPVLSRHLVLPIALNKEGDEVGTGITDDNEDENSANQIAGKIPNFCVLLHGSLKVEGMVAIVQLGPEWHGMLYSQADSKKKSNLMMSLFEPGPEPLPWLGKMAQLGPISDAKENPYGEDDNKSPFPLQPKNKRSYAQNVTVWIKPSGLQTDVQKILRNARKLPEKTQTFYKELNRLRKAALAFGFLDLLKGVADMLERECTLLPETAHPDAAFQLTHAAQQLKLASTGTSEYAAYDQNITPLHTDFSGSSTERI
# Sequence of UniProt Q9Y624 (Q9Y624 whole entry, one chain of several): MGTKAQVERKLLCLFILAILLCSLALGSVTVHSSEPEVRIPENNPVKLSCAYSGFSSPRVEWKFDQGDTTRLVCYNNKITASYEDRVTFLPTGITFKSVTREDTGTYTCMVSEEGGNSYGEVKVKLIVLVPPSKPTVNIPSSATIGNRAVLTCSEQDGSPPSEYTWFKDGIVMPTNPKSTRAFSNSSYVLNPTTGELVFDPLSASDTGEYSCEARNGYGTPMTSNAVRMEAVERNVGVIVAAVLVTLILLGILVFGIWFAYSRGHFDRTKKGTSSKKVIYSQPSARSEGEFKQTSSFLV
# Sequence of UniProt Q8NI36 (Q8NI36 whole entry, one chain of several): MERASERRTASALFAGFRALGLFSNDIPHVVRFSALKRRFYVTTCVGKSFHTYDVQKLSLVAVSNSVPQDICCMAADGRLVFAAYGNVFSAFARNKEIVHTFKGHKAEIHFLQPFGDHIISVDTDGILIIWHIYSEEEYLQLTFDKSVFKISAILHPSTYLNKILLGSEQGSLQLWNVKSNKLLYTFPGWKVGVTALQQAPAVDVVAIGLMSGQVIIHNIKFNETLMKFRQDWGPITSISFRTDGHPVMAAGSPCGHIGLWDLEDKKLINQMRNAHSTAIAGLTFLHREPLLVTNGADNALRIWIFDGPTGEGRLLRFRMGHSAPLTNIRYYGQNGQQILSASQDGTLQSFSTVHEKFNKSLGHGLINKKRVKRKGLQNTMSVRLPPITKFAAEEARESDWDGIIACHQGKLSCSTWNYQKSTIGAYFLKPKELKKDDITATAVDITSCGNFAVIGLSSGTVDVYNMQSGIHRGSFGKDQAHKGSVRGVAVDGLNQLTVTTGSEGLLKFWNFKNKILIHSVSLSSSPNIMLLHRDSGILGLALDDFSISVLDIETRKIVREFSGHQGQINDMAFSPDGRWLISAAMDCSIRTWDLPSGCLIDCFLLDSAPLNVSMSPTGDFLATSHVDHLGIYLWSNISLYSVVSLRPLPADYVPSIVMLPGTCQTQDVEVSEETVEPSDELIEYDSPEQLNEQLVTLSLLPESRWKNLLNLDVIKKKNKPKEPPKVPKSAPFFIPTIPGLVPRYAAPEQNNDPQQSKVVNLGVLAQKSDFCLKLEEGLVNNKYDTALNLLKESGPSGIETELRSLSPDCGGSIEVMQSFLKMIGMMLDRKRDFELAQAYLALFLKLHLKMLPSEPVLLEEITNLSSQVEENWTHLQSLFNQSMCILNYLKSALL
# Sequence of UniProt Q9NTI5 (Q9NTI5 whole entry, one chain of several): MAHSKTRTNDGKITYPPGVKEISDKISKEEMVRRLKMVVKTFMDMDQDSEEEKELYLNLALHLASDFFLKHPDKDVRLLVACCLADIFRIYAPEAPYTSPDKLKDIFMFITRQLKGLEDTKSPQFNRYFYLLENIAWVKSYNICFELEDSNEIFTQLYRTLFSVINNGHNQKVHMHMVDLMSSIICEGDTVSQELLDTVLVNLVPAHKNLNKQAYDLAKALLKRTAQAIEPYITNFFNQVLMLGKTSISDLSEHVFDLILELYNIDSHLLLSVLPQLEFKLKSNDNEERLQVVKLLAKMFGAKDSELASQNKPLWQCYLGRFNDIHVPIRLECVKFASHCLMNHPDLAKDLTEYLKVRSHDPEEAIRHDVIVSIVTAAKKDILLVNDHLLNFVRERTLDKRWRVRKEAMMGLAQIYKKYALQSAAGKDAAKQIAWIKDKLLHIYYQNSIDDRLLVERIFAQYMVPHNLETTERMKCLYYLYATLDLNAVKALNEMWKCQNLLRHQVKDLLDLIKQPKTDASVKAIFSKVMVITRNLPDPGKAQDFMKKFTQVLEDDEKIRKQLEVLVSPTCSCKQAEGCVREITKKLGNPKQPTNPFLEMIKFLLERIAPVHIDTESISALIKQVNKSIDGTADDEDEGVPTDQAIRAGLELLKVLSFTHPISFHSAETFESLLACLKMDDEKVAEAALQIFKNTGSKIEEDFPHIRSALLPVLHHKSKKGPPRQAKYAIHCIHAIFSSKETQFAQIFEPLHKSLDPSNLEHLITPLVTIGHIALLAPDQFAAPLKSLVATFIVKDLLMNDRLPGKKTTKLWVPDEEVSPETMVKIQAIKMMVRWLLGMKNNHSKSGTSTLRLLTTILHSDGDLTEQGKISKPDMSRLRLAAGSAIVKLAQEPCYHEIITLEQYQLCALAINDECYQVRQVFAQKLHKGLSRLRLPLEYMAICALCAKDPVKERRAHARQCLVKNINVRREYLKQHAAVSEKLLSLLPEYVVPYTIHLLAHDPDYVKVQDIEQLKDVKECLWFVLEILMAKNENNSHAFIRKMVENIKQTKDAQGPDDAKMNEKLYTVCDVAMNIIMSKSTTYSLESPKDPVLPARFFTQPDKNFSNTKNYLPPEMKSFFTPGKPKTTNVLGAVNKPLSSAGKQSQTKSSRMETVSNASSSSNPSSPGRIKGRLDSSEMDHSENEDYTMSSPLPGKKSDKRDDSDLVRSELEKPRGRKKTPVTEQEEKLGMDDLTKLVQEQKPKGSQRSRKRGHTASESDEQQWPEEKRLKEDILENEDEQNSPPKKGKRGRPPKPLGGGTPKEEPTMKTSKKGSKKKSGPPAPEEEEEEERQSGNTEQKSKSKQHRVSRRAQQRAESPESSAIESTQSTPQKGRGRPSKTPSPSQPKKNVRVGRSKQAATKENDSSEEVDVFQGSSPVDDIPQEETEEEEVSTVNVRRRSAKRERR
target,measurement,setting,value
A0A0A0MTB8|Q8NI36 (UniProt Q8NI36),NP40-soluble protein abundance,concentration: 0.1mM,1.1 ± 0.013
same,NP40-soluble protein abundance,concentration: 0.5mM,1.18 ± 0.047
same,NP40-soluble protein abundance,concentration: 1mM,1.2 ± 0.064
same,NP40-soluble protein abundance,concentration: 2mM,1.55 ± 0.056
same,NP40-soluble protein abundance,concentration: 4mM,2 ± 0.13
same,NP40-soluble protein abundance,concentration: 6mM,2.39 ± 0.2
same,NP40-soluble protein abundance,concentration: 8mM,2.33 ± 0.13
same,NP40-soluble protein abundance,concentration: 10mM,2.39 ± 0.3
A0A087WY82|Q9Y624|Q9Y624-2 (UniProt Q9Y624),NP40-soluble protein abundance,concentration: 0.1mM,1 ± 0.041
same,NP40-soluble protein abundance,concentration: 0.5mM,0.953 ± 0.1
same,NP40-soluble protein abundance,concentration: 1mM,0.979 ± 0.038
same,NP40-soluble protein abundance,concentration: 2mM,0.938 ± 0.059
same,NP40-soluble protein abundance,concentration: 4mM,0.851 ± 0.066
same,NP40-soluble protein abundance,concentration: 6mM,0.952 ± 0.01
same,NP40-soluble protein abundance,concentration: 8mM,0.858 ± 0.076
same,NP40-soluble protein abundance,concentration: 10mM,0.898 ± 0.011
B4DJL6|Q96SY0|B4DVT3|H3BRY6|Q96SY0-3|Q96SY0-4 (UniProt Q96SY0),NP40-soluble protein abundance,concentration: 0.1mM,1.03 ± 0.049
same,NP40-soluble protein abundance,concentration: 0.5mM,1.03 ± 0.035
same,NP40-soluble protein abundance,concentration: 1mM,1.03 ± 0.064
same,NP40-soluble protein abundance,concentration: 2mM,1.07 ± 0.051
same,NP40-soluble protein abundance,concentration: 4mM,1.03 ± 0.058
same,NP40-soluble protein abundance,concentration: 6mM,1.09 ± 0.025
same,NP40-soluble protein abundance,concentration: 8mM,1.07 ± 0.086
same,NP40-soluble protein abundance,concentration: 10mM,1.05 ± 0.066
A9IYQ1|Q9NTI5|Q9NTI5-2 (UniProt Q9NTI5),NP40-soluble protein abundance,concentration: 0.1mM,1.01 ± 0.015
same,NP40-soluble protein abundance,concentration: 0.5mM,1.03 ± 0.024
same,NP40-soluble protein abundance,concentration: 1mM,1.01 ± 0.015
same,NP40-soluble protein abundance,concentration: 2mM,0.995 ± 0.036
same,NP40-soluble protein abundance,concentration: 4mM,1.01 ± 0.035
same,NP40-soluble protein abundance,concentration: 6mM,1.01 ± 0.052
same,NP40-soluble protein abundance,concentration: 8mM,1.02 ± 0.08
same,NP40-soluble protein abundance,concentration: 10mM,0.992 ± 0.041
A0A087WTT6|P62273|P62273-2 (UniProt P62273),NP40-soluble protein abundance,concentration: 0.1mM,0.92 ± 0.14
same,NP40-soluble protein abundance,concentration: 0.5mM,0.977 ± 0.14
same,NP40-soluble protein abundance,concentration: 1mM,1.16 ± 0.29
same,NP40-soluble protein abundance,concentration: 2mM,1.1 ± 0.19
same,NP40-soluble protein abundance,concentration: 4mM,0.953 ± 0.29
same,NP40-soluble protein abundance,concentration: 6mM,0.957 ± 0.27
same,NP40-soluble protein abundance,concentration: 8mM,0.663 ± 0.15
same,NP40-soluble protein abundance,concentration: 10mM,0.939 ± 0.29
